This note sets out measurements from PubChem BioAssay (EPA / NIEHS).

Calls of active or inactive are those of the source. The calls were made as follows: active = hit-call score of the fitted dose curve at least 0.9, where 1 is the maximum; inactive = score below 0.9.

This assay is described as follows: ATG_SREBP_CIS: Attagene CIS-FACTORIAL HepG2 Assay for human Sterol Regulatory Element Binding (SREBP) (AID 2282962). Particulars: HepG2 Attagene cis-factorial SREBP reporter, mRNA; actives raise or lower the signal. The protocol:
ATG_CIS is a cell-based, multiplexed-readout assay that uses HepG2, a human liver cell line, with measurements taken at 24 hours after chemical dosing in a 24-well plate.ATG_SREBP_CIS is one of 52 assay component(s) measured or calculated from the ATG_CIS assay. It is designed to make measurements of mRNA induction, a form of inducible reporter, as detected with fluorescence intensity signals by Reverse transcription polymerase chain reaction (RT-PCR) and Capillary electrophoresis technology.Data from the assay component ATG_SREBP_CIS was analyzed into 1 assay endpoint. This assay endpoint, ATG_SREBP_CIS, was analyzed with bidirectional fitting relative to DMSO as the negative control and baseline of activity. Using a type of inducible reporter, measures of mRNA for gain or loss-of-signal activity can be used to understand the reporter gene at the transcription factor-level as they relate to the gene SREBF1. Furthermore, this assay endpoint can be referred to as a primary readout, because this assay has produced multiple assay endpoints where this one serves a reporter gene function. To generalize the intended target to other relatable targets, this assay endpoint is annotated to the dna binding intended target family, where the subfamily is basic helix-loop-helix leucine zipper.
Human liver HepG2 cells are transiently transfected with multiple reporter transcription units (MRTUs) in 6-well plates using FuGene 6 reagent (Roche; 3 ml FuGene/1 mg DNA). The MRTU constructs are regulated by a cis-regulating element (promoter). […] A major difference between the CIS and TRANS system is that in CIS activities of endogenous TFs are measured, whereas the TRANS assay evaluates changes in activities of exogenous, chimeric NR-Gal4 proteins. […] At the end of 24 hour incubation, total RNA was isolated using TriZol reagent (Invitrogen). The isolated RNA is then reverse-transcribed using oligo(dT) primer and Mo-MLV reverse transcriptase (Invitrogen) with DNAse I (Ambion) treatment for 30 min. The one-tenth of the produced cDNA was amplified by PCR using Taq DNA polymerase (Invitrogen) and two reporter sequence-specific primers. The PCR products were fluorescently labeled by primer extension with 6-arboxyfluorescein (6-FAM) 5'-labeled reporter sequence-specific primer (2 min at 95 C, 20 s at 68 C and 10 min at 72 C) and these products were digested with 5U of HpaI (New England Biolabs) for 2h at 37 C. The fragments were purified using Qiaquick PCR columns (Qiagen), analyzed on an ABI 3130xL genetic analyzer (Applied Biosystems) with peak positions identified by using a set of X-rhodamine (ROX)-labeled MapMarker1000 molecular weight standards (BioVentures). The raw capillary electrophoresis data was processed using Attagraph software (Attagene).
In the case of `Cc1ccc(N/N=c2\c(=O)cc/c(=N/Nc3ccc(S(=O)(=O)O)cc3)c2=O)c(C)c1`, the compound was called inactive.

On to `CC(=O)NS(=O)(=O)c1ccc(N)cc1`, for which the result was inactive.

For the compound `CC(=O)OCCC1CCCCC1`, the result was inactive.

Turning to `CCCCC/C=C\CCC=O`, the result was inactive.

With `C[C@]12C=CC(=O)C=C1CC[C@@H]1[C@@H]2[C@@H](O)C[C@@]2(C)[C@H]1CC[C@]2(O)C(=O)CO`, the outcome was inactive.

`NC(CO)(CO)CO`: the compound was classed as inactive.

Turning to `CCCCCCCCCCOC(C)=O`, the call was inactive.

Regarding `O=c1c2ccccc2oc2ccccc12`, the outcome was inactive.

Turning to `c1c[nH]cn1`, the compound was classed as inactive.

On to `O=C1CCCC1`, for which the result was inactive.

On to `CCCCCCCCCCCCCCCCCC#N`, for which the compound was classed as inactive.

On to `CCCCCCCC(C)=O`, for which the result was inactive.

With `C=CC(C)(C)C`, the call was inactive.

Take `CCO[Si](C)(OCC)OCC`: the compound was classed as inactive.

`O=C(Oc1ccccc1)c1ccc2ccccc2c1O`: the compound was called inactive.

As for `c1cc(N(CC2CO2)CC2CO2)ccc1OCC1CO1` (stereo not given), the AC50 was 68.3 µM (active).

On to `O=C(O)C(c1ccc(Cl)cc1)c1ccc(Cl)cc1`, for which the outcome was inactive.

Take `Nc1ccc(Cl)cc1Cl`: the result was inactive.

`CC(C)(C)c1ccc(-c2ccc(C(C)(C)C)cc2)cc1`: the outcome was inactive.

Consider `O=C1C=CC(=O)O1`, for which the call was inactive.

With `O=C1CC2CC1C1CCCC21` (stereo not given), the compound was called inactive.

As for `C=CC(C)(CCC=C(C)C)OC(=O)CC(C)C` (stereo not given), the AC50 is 118 µM (active).

Consider `O=S1(=O)OC(c2ccc(O)cc2)(c2ccc(O)cc2)c2ccccc21`, for which the result was inactive.

As to `CC(C)c1ccc(C#N)cc1`, the compound was called inactive.

For the compound `O=C1OC(=O)c2cc(Oc3ccc4c(c3)C(=O)OC4=O)ccc21`, the outcome was inactive.

Turning to `CC(C)(C)C(=O)C=Cc1ccc(Cl)cc1`, the call was inactive.

Take `O=C(c1ccccc1)C1CCC1`: the call was inactive.

With `NC(=O)N=NC(N)=O`, the compound was classed as inactive.

For the compound `OCCN(CCO)c1ccccc1`, the outcome was inactive.

Consider `CC(C)=CCC/C(C)=C\C#N`, for which the outcome was inactive.

Turning to `CO[Si](CCC1CCC2OC2C1)(OC)OC` (stereo not given), the result was inactive.

For the compound `CO[Si](OC)(OC)c1ccccc1`, the result was inactive.

With `C=C1C2CCC(C2)C1(C)C` (stereo not given), the compound was called inactive.

Take `CC(=O)OC1C2(C)CCC(C2)C1(C)C` (stereo not given): the compound was called inactive.

`COc1ccc(NC(C)=O)cc1N`: the outcome was inactive.

Turning to `CCCCCC(C)O` (stereo not given), the outcome was inactive.

`CN(C)c1ccc(N=Nc2ccccc2C(=O)O)cc1`: the call was inactive.

As to `O=C1c2cccc(O)c2C(=O)c2c(O)cc(CO)cc21`, the compound was classed as inactive.

As for `CCc1nccnc1C`, the result was inactive.

On to `CCCC(C)CCC(C)=O` (stereo not given), for which the result was inactive.
